High-throughput results from PubChem.
Shown are actives, neighbours in structure and some others; about 0.99% of the full set was active somewhere.
AMA1 RON2 block – disrupts binding of P. falciparum AMA1 to RON2. 360,000 compounds, 0.2% hits. Potency, µM (series often up to 58.2 µM), for the others: at the highest dose activity change, negative = inhibition, actives largely listed as inhibitors. AlphaScreen AMA1-biotinylated RON2 peptide binding;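 note: potency is the fitted concentration of half-maximal effect; 0% = vehicle wells and -100% = peptide control; nearly all actives have a fitted effect of over 45% in size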
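AMA1 (3D7) with his tag at 25 nM final met compounds first, then biotinylated RON2 peptide at 25 nM; detection used donor plus acceptor beads, 10 µg/mL apiece, read by AlphaScreen after 30 min at room temperature.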
NS1 inh – influenza NS1 inhibition. Potency, µM (series often up to 46.1 µM), for inactives: at the highest dose activity, positive = more growth. 270,000 compounds, 0.4% hits; calls by dose curve; note: potency is the fitted concentration of half-maximal effect; actives are rising curves; nearly all actives have a fitted effect of over 50% in size
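A cell-based growth assay was used: compounds that relieve NS1-induced slow growth of budding yeast raise OD600. Assay medium was yeast nitrogen base with ammonium sulphate and -URA supplement, pH 6.0, with 2% galactose.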
AmpC no deterg – inhibitors of E. coli AmpC beta-lactamase without detergent; Potency, µM (titrated, usually from 57.1 µM), for inactives: at the highest dose activity change, negative = inhibition, actives largely listed as inhibitors; AmpC nitrocefin hydrolysis, absorbance 480 nm, 0.0001% Triton; 330,000 compounds, 0.52% hits; AID 485341;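 note: potency is the fitted concentration of half-maximal effect; plate controls were no compound for no effect and no enzyme for full effect; nearly all actives have a fitted effect of over 20% in size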
Target sequence (P00811 whole entry, looked up): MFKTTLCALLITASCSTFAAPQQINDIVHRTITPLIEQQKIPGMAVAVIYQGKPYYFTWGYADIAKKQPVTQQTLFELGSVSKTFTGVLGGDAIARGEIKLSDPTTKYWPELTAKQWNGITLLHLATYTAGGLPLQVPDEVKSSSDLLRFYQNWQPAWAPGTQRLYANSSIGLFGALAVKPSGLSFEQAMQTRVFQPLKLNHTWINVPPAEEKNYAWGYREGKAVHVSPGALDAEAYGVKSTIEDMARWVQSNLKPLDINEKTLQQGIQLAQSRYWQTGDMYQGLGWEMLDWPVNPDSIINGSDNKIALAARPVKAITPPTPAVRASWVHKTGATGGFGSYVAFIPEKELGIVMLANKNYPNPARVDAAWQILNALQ
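AmpC (5.3 nM in the dispensed reagent) in 20 mM phosphate pH 7.0 with 0.01% (detergent screen) or 0.0001% Triton X-100 was preincubated with compounds for 15 min at room temperature. Nitrocefin was then added from an 800 uM solution, and hydrolysis was followed at 480 nm.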
AmpC detergent – blocks E. coli AmpC beta-lactamase in detergent assay. AmpC hydrolysis of nitrocefin, absorbance 480 nm, 0.01% Triton. Potency, µM (highest dose often 114 µM), for the others: at the top dose activity change, negative = inhibition, usual class: inhibitors. 370,000 compounds, 0.041% hits. AID 485294;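 note: potency is the fitted concentration of half-maximal effect; 0% = no-compound wells and -100% = no-enzyme wells; nearly all actives have a fitted effect of over 25% in size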
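20 mM phosphate pH 7.0 + 0.01% (detergent screen) or 0.0001% Triton X-100; 5.3 nM AmpC reagent; cpd preinc 15 min RT; nitrocefin (800 uM stock) to start; A480 q20 s × 4 min; Activity was normalised to no-enzyme and no-compound control wells.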
SARS PLP yeast – blocks SARS-CoV papain-like protease in a yeast assay; S. cerevisiae expressing SARS-CoV PLpro, growth rescue; AID 485353; Potency, µM (doses to about 32.9 µM), without a hit: top-dose activity, positive = growth rescue, most hits filed as activators; 330,000 compounds, 0.19% hits; calls by dose curve; note: potency is the fitted concentration of half-maximal effect; 0% is about no effect; nearly all actives have a fitted effect of over 55% in size
NS1 inh valid – validation of influenza NS1 protein function inhibitors | 1,400 tested, under 10 active | activity change, negative = inhibition, % at 32.9 µM | influenza NS1 function cell assay, 15-point titration | shares compounds with NS1 inh; calls by dose curve; note: 0% is about no effect
Flu PR8 replic – reduces influenza A/PR/8/34 replication in MDCK cells | shares compounds with NS1 inh | MDCK infected influenza A/PR/8/34, virus titer TCID50; active compounds read low | virus titer (log TCID50), log10 TCID50 at 5 µM | 95 compounds, 30% hits; call rule not given here
An asterisk follows results filed as active; ? = inconclusive; . = no result shown. Unless noted, calls come from the whole dose curve; as a rule, active = well fitted curve in the direction sought with a large enough effect; inconclusive = small, poorly fitted or top-dose-only effect, or another doubt; inactive = no such curve, though single readings can be large; an effect the other way counts as inactive or inconclusive.

SMILES	AMA1 RON2 block	NS1 inh	AmpC no deterg	AmpC detergent	SARS PLP yeast	NS1 inh valid	others
CCOC(=O)C1(C(=O)O)NC(=O)CC1c1ccccc1 (stereo not given)	2.6%	-8.2%	-17.5%	?	1.9%	.
COc1ccc(N2CCN(CC(O)COC(c3ccccc3)c3ccccc3)CC2)cc1 (stereo not given)	?	-16.1%	88.6%	-6.2%	-1.6%	.
Cc1ccc(S(=O)(=O)ON2C(=O)c3cccc4cccc(c34)C2=O)cc1	4.5%	13.8%	-15.4%	?	-18.1%	.
CCOC(=O)N1CCN(S(=O)(=O)N2CCCC(C(=O)NCCCN3CC(C)CC(C)C3)C2)CC1 (stereo not given)	19.7%	?	2.0%	?	7.8%	-3.9	Flu PR8 replic=6*
Cc1noc(-c2ccc(NC(C)c3ccccc3)c([N+](=O)[O-])c2)n1 (stereo not given)	.	.	.	20.1%	.	.
CN(Cc1ccccc1)c1nc2c(c(=O)[nH]c(=O)n2C)n1Cc1ccccc1	-1.2%	-4.0%	98.8%	?	-3.6%	.
N#CCSCC(=O)Nc1ccc(F)cc1	1.4%	14.1µM*	-12.8%	?	-5.6%	-1.7
Cc1ccc(C2N(c3ccc(F)cc3)C(=O)C3CCCN32)cc1 (stereo not given)	-3.2%	1.78µM*	-0.4%	-9.2%	2.8%	-8.9
COc1ccc2c(CC(=O)OCC(=O)Nc3ccc(C)cc3)coc2c1	-8.1%	.	-33.3%	-13.8%	-5.4%	.
CCCCC12CN3CC(C)(CN(C1)C3c1c[nH]c3ccccc13)C2=O (stereo not given)	.	.	.	-3.3%	.	.
COc1ccc(-c2nnnn2C(C)C)cc1	14.6%	-2.5%	6.6%	-2.0%	1.1%	.
CCOc1ccccc1CNC(=O)CCCC(=O)n1nc(C)c2ccccc21	0.0%	?	12.7%	-10.5%	0.8%	?
COc1cc(C(=O)N(Cc2ccc(N(C)C)cc2)CC2CCCO2)cc(OC)c1OC (stereo not given)	.	.	.	1.6%	.	.
O=C(Cn1cc(S(=O)(=O)Cc2ccc(F)cc2)c2ccccc21)NCc1ccccc1	.	.	.	18.6%	.	.
CSc1ccc(CCNC(=O)CCn2c(=O)c3cccn3c3ccc(F)cc32)cc1	.	.	.	19.3%	.	.
CC(=O)c1cc(-c2ccccc2)n(CCC(=O)NC(C)c2ccccc2)c1C (stereo not given)	.	.	.	7.9%	.	.
CCOC(=O)c1cc(OC(=O)c2cccnc2)n(-c2ccccc2)n1	.	2µM*	-34.7%	?	9.6%	?
O=C(CN(c1ccccc1)S(=O)(=O)c1ccccc1[N+](=O)[O-])NN=C1CCCCCCC1	6.9%	1.26µM*	-39.8%	4.5%	2.5%	?
C#CCOc1ccc(/C=C2/C(=O)NN(c3ccc(F)cc3)C2=O)cc1OC	-5.9%	3.55µM*	-18.5%	-18.7%	3.9%	36.9
COc1ccccc1NC(=O)CC(=O)CSc1nnc(-c2ccc(C)cc2)n1-c1ccccc1	9.4%	14.1µM*	0.5%	2.5%	10.0%	7.7
O=C(CSc1nncn1-c1ccccn1)Nc1ccccc1Cl	17.7%	-5.8%	-8.3%	-8.0%	-5.1%	.
C/C(N=NC(=[SH+])SCc1ccccc1)=C1\C=CC=CN1.[Cl][Cu]	.	2.2%	.	.	.	.
COc1cc(Cl)ccc1OCc1cc(C(=O)N2CCCCC2c2cccnc2)no1 (stereo not given)	0.6%	3.16µM*	81.0%	?	-48.5%	?
CCNc1nc(NCC)n2c(SCC(=O)Nc3c(C)cccc3C)nnc2n1	-9.7%	.	-6.9%	-14.9%	-0.9%	.
COc1ccc(C(C)=O)cc1CSc1nnc(-c2ccc(Cl)cc2)n1-c1ccccc1	-17.2%	1µM*	48.9%	-2.8%	5.8%	?
CN(C)CCN(Cc1ccccc1)S(=O)(=O)c1cccc2cccnc12	.	-0.3%	.	.	.	.
